Inhibition data for 40 compounds are collected here from PubChem BioAssay.

Values without a mark were called inactive. How the calls were made is not given here.

In this test the target is Pantothenate synthetase (Mycobacterium tuberculosis (strain ATCC 25618 / H37Rv)) (UniProt P9WIL5). Put plainly: Coupled enzyme confirmation of inhibitors against recombinant Mtb PanC (AID 375).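 Further: 0% = full reaction with vehicle and 100% = no enzyme background.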 The note with it: coupled enzyme assay; at 10 µM, stronger effect = higher value.
Chain of Pantothenate synthetase (Mycobacterium tuberculosis (strain ATCC 25618 / H37Rv)) (P9WIL5 whole entry, looked up): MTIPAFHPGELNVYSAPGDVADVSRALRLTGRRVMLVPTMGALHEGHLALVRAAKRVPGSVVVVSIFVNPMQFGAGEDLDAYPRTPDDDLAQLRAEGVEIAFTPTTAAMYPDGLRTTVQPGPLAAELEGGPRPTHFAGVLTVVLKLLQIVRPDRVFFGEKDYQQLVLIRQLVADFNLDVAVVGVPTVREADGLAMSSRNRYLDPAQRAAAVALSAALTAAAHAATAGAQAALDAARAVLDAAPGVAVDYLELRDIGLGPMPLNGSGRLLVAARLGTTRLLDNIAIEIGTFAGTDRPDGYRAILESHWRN
For the compound `COc1ccccc1Nc1nc(N)nc(-c2cc3ccccc3o2)n1`, the inhibition (in general, the drop in the measured response relative to a control, in per cent) is 0%.

On to `CCOC(=O)N1CCC(NC(=O)Cn2cc3c(n2)CCC(C)C3)CC1` (stereo not given), for which the inhibition was 0%.

In the case of `CNC(=O)CSc1nnc(-c2ccc(S(=O)(=O)N3CCCC3)cc2)n1-c1cccc(C)c1C`, the inhibition was 0%.

`Cc1ccc(-c2nc(=S)c3c(n2Cc2ccco2)CCCC3)cc1`: the inhibition is 0%.

In the case of `Cc1oc2nc(SCCCC(=O)NCCCO)nc(N)c2c1C`, the inhibition was 2%.

Consider `Cn1c(=O)[nH]c(=O)c2c1nc(NCCCn1ccnc1)n2Cc1ccccc1`, for which the inhibition was 0%.

As for `COc1ccc(C2(C(=O)Nc3cc(C)on3)CCOCC2)cc1`, the inhibition is 2%.

As to `O=C(CSc1nnc(Cn2c(=O)sc3ccccc32)n1-c1ccccc1)NCC1CCCO1` (stereo not given), the inhibition is 0%.

With `Cc1ccc(-n2c3c(cc(C(=O)NC4CCSC4=O)c2=O)C(=O)CC(C)(C)C3)cc1` (stereo not given), the inhibition was 0%.

`CC(C)C(=O)N1CCN(c2nc(-c3ccccc3)c3c(c2C#N)CCCC3)CC1`: the inhibition was 0%.

For `C/C=C(/C(=C/C)c1ccc(O)cc1)c1ccc(O)cc1`, the inhibition is 0%.

Turning to `COc1ccccc1C(=O)Nc1ccc(S(=O)(=O)N2CCOCC2)cc1`, the inhibition is 6%.

For `COCCn1c(SCC(=O)Nc2cccc(OC)c2)nnc1-c1ccc(Cl)cc1`, the inhibition is 3%.

`CN1CCN(C(=O)c2ccccc2N(Cc2ccccc2)S(C)(=O)=O)CC1`: the inhibition is 0%.

With `Cc1cccc(-n2c(Cc3cc(=O)[nH]c(=O)[nH]3)nnc2SCC(=O)NCc2ccco2)c1`, the inhibition was 4%.

Take `CCOc1ccccc1N(CC(=O)NC1CCCC1)C(=O)CCCC(=O)Nc1ccccn1`: the inhibition was 5%.

In the case of `O=C(CN1CCC(NC(=O)c2ccc(F)cc2)CC1)NCc1ccccc1F`, the inhibition was 5%.

For `Cc1cc(NC(=O)Cc2cn3ccsc3n2)n(-c2ccccc2)n1`, the inhibition was 1%.

Take `Cc1nc2oc3c(NCc4ccccn4)ncnc3c2c2c1COC(C)(C)C2`: the inhibition is 0%.

For `CCOC(=O)C1CCCN(c2cc(=O)n(Cc3ccc(F)cc3)c(=O)[nH]2)C1` (stereo not given), the inhibition was 2%.

For the compound `COc1ccccc1N1C(=O)CCC1(C#N)c1ccccc1` (stereo not given), the inhibition is 0%.

Consider `CCn1c(SCC(=O)Nc2cc(C)ccc2C)nc2c(c1=O)SC(C)C2` (stereo not given), for which the inhibition is 0%.

On to `C=CCn1c(SCC(=O)NCC2CCCO2)nc2scc(-c3ccco3)c2c1=O` (stereo not given), for which the inhibition is 5%.

On to `CCCCC(=O)O[C@]1(C(=O)CO)CC[C@H]2[C@@H]3CCC4=CC(=O)CC[C@]4(C)[C@H]3[C@@H](O)C[C@@]21C`, for which the inhibition is 10%.

Turning to `CCCN(CCC)CCNC(=O)C(NS(=O)(=O)c1ccc2c(c1)CCC(=O)N2)c1ccccc1` (stereo not given), the inhibition was 0%.

Take `c1ccc2c(c1)CNc1ccccc1C2`: the inhibition is 0%.

For the compound `CC12CN3CCN(CC(C3)C1(O)CN1CCCCC1)C2` (stereo not given), the inhibition was 0%.

For `CCCN(S(=O)(=O)c1ccc(OCC)cc1)S(=O)(=O)c1cccs1`, the inhibition is 0%.

Turning to `COc1ccc(C(c2sc3nc(C)nn3c2O)N2CCCCC2)cc1` (stereo not given), the inhibition is 0%.

As for `Cc1[nH]nc(-c2ccc(O)c(C)c2O)c1-c1cnn(-c2ccccc2)c1`, the inhibition is 0%.

Consider `O=C(Cn1nc(C(F)(F)F)c2c1CCCC2)NCCN1CCOCC1`, for which the inhibition was 5%.

On to `CCCCSc1nnc([C@H](C)NC(=O)OC(C)(C)C)o1`, for which the inhibition was 2%.

In the case of `CCOC(=O)C1CCN(c2c(NCCCN(CC)c3ccccc3)c(=O)c2=O)CC1`, the inhibition is 0%.

`Cn1cnc2c1c(=O)[nH]c(=O)n2C`: the inhibition is 0%.

In the case of `Cc1cc(OC(=O)N2CCOCC2)cc(C)c1Cl`, the inhibition was 0%.

Turning to `CCOCCCNC(=O)Cn1ncc2c(=O)oc3ccccc3c21`, the inhibition was 0%.

On to `CSc1nc(NC(C)(C)C)nc(Oc2ccc(=O)[nH]n2)n1`, for which the inhibition is 0%.

Regarding `O=C1C2CC=C(Cl)CC2C(=O)N1c1ncn[nH]1` (stereo not given), the inhibition is 0%.

With `COc1ccccc1NC(=O)C1(C)Cc2ccccc2C(=O)O1` (stereo not given), the inhibition was 0%.

Take `Cc1cccc(Cc2c(C)nc3nc(SCC(=O)NCc4ccco4)nn3c2C)c1`: the inhibition is 2%.
